Assay outcomes as filed in PubChem BioAssay.
FAS TE block – inhibitors of human fatty acid synthase thioesterase domain; P49327; recombinant FAS-TE, OMFH fluorogenic substrate, fluorescence endpoint; inhibition, % at 15 µM; hit rate 0.67% among 360,000;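 active means compounds whose normalised, plate-corrected inhibition of enzyme fluorescence in the single-dose primary screen is 50% or more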;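 further: 0% = DMSO with enzyme and 100% = substrate without enzyme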
KLK7 zymogen act – activators of human kallikrein-7 zymogen; purified proKLK7, EDANS-DABCYL substrate fluorescence; 100% is mature enzyme control, 0% vehicle; activation, % at 7 µM; hit rate 0.9% among 370,000; AID 652039;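 active means activation above the mean of all tested compounds plus 3 SD, computed per campaign excluding outliers beyond control limits, cut at about 13% in these data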
ADAM10 inh – inhibitors of human ADAM10; recombinant ADAM10, EDANS/DABCYL FRET peptide cleavage, 3 h; inhibition, % at 7 µM; hit rate 0.62% among 370,000; AID 720582;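 active means inhibition above a per-campaign cutoff equal to the mean of compounds falling between control-based bounds plus 3 SD, cut at about 20% in these data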;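 further: 0% = DMSO wells while the 100% control is not disclosed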
NR3A LBD binder – modulates the human NR3A ligand-binding domain | AID 1259313 | NR3A LBD differential scanning fluorimetry, Tm shift; 0% = protein alone, 100% = glycine-bound protein | hit rate 2.5% among 340,000 | Tm shift relative to glycine control, % at 25 µM;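 active means melting temperature shift of at least 10% of the positive control shift, at one fixed dose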
ADAM17 inh – ADAM17 inhibition, QFRET primary screen; hit rate 0.83% among 370,000; inhibition, % at 6.95 µM; AID 720648; recombinant ADAM17, EDANS/DABCYL FRET peptide cleavage;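 active means inhibition above the mean of compounds lying between control limits plus 3 SD, set per campaign, cut at about 8.5% in these data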;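 further: 0% = DMSO-only wells as the low control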
Target sequence (P78536 215-824 limits assumed): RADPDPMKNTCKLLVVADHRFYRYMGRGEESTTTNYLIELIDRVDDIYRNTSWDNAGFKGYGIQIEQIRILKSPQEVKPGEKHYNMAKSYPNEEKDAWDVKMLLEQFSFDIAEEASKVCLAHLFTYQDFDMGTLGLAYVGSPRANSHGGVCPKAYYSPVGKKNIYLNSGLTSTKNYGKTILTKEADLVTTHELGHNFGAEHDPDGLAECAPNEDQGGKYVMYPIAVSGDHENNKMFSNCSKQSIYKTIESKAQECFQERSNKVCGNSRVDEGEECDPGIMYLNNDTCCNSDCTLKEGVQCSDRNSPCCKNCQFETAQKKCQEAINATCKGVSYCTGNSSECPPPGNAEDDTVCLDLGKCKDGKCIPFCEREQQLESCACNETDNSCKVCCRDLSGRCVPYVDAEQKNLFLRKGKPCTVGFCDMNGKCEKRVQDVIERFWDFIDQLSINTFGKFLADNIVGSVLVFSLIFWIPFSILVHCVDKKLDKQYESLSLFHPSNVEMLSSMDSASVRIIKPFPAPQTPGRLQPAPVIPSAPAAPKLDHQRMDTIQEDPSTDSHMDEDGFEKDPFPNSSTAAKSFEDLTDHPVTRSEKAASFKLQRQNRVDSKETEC
KLK7 act conf – proKLK7 activation, confirmation | activation, % at 7 µM | purified proKLK7, EDANS-DABCYL substrate fluorescence; scaled: vehicle 0, mature enzyme 100 | shares compounds with KLK7 zymogen act | AID 686949 | hit rate 68% among 3,200;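 active means activation, as change over the incubation, above the mean of all tested compounds plus 3 SD, cut at about 13% in these data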
EDANS interfere – optically interferes with EDANS-DABCYL signal, flagging KLK7 hits | shares compounds with KLK7 zymogen act | EDANS-DABCYL substrate fluorescence interference, no enzyme, 4 h; solvent 0%, active enzyme control 100% | hit rate 80% among 3,200 | activation, % at 7 µM;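 active means activation above the all-compound mean plus 3 SD, ignoring values outside control-based bounds, cut at about 4.8% in these data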;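 further: value is the 4 h activation minus the activation read at time zero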
EDANS interf – EDANS fluorescence interference in dose response, no enzyme | shares compounds with KLK7 zymogen act | EDANS-DABCYL peptide fluorescence interference | EC50, µM | hit rate 20% among 250 | AID 720493;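 active means compounds that raise the fluorescence signal in this interference counterscreen, with EC50 at or below 10 µM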;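 further: intact quenched peptide substrate alone read at 355 nm excitation and 520 nm emission; signal is fluorescence gain from T0 to T4 after four hours at room temperature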
Numbers without * were called inactive; i = inactive; x = no result given. Rows were chosen to be rich in hits. Some 4.6% of all compounds tested hit in one or more screens of this group.

SMILES	FAS TE block	KLK7 zymogen act	ADAM10 inh	NR3A LBD binder	ADAM17 inh	KLK7 act conf	EDANS interfere	others
Cc1cc(=O)oc2c(CN3CCCC3)c(O)c(Cl)cc12	0	46*	i	0	i	62*	72*
Cc1ccc(-c2nc3ccccn3c2Nc2ccccc2)o1	-3	28*	i	-6	i	63*	68*
COc1ccc2cc(C(=O)C3CCCN(C(=O)c4cccnc4)C3)ccc2c1 (stereo unspecified)	-3	22*	i	-3	i	57*	47*	EDANS interf=>70
CCN1CCCCC(NC(=O)c2ccccc2)C1=O (stereo unspecified)	x	0	-1	x	-1	x	x
Cc1cccn2c(=O)c3cc(C(=O)N4CCOCC4)n(C)c3nc12	-2	20*	i	-3	-159	46*	35*	EDANS interf=>70
CCN(C(=O)c1cc2c(=O)n3ccccc3nc2n1CCCOC)C1CCCCC1	-3	55*	i	-2	i	76*	78*
CCC(C)NC(=O)CSc1nnc(-c2cc(OC)c(OC)c(OC)c2)o1 (stereo unspecified)	x	0	0	x	2	x	x
CN(C)S(=O)(=O)c1cccc(C(=O)N2CCN(Cc3ccccc3)CC2)c1	-4	0	-2	-1	-2	x	x
CC(=O)N1C[C@@H](CO)[C@@H]2C[C@H]1c1ccccc1N2C	x	1	-12	x	-7	x	x
Cc1sc(-c2ccccn2)nc1OC(=O)c1ccc(Cl)c(Cl)c1	8	0	5	3	1	x	x
CCC(NC(=O)COc1cc2c(c3oc(=O)c(C)c(C)c13)CCC(C)(C)O2)C(=O)O (stereo unspecified)	-1	38*	i	-1	i	73*	74*
c1ccc(C2Nc3ccccc3-c3nc4ccccc4n32)nc1 (stereo unspecified)	-6	36*	i	-5	-397	14*	16*
CCOC(=O)NC(=O)CSc1nc(C)cc(C)c1C#N	0	99*	-184	-2	-48	91*	99*
O=C(N/N=C\c1ccc(F)cc1)c1ccc(F)cc1	-4	-1	3	1	0	x	x
CNc1oc(/C=C/c2ccccc2)nc1C#N	1	80*	i	7	i	64*	68*
CS(=O)(=O)N1CCC[C@]2(CC[C@@H](CCC#N)O2)C1	x	0	-2	x	0	x	x
COCCN1Cc2cc(C(=O)OC)c3c(c2C1=O)c1cc(F)ccc1n3S(=O)(=O)c1cccc(C)c1	x	-1	-7	x	-1	x	x
CC(C)CC1NC(C(=O)O)Cc2c1[nH]c1ccccc21 (stereo unspecified)	-2	7	-105	-1	-39	x	x
CCOC(=O)N1CCN(C(=O)C[C@H]2C[C@@]3(C(=O)OCC)CCCC4=C3N(CCC4)C2=O)CC1	x	1	3	x	-1	x	x
Cc1cc(=O)oc2c3c(cc(OCC(=O)NCCCn4ccnc4)c12)OC(C)(C)CC3	-1	29*	i	-3	i	8	-8
COC(=O)[C@]12C[C@H](CC(=O)NCc3ccc(C)o3)C(=O)N(CCc3ccc(OC)c(OC)c3)C1=C[C@H](COCc1ccccc1)O[C@@H]2C	x	1	4	x	-2	x	x
Cc1c(C)c2c(OCC(=O)N3CCC(O)CC3)cc3c(c2oc1=O)CCC(C)(C)O3	-3	42*	i	0	i	69*	73*
c1ccc(CCSc2nnc(-c3cccnc3)n2Cc2ccccc2)cc1	x	0	1	x	-1	x	x
COc1cc(NC(=O)c2ccco2)c(OC)cc1NC(=O)CCC(=O)Nc1cc(C)ccc1C	-6	31*	i	-1	-72	14*	-7	EDANS interf=i
O=c1c2ccccc2nc(-c2ccccc2)n1O	-2	1	-16	0	-3	x	x
SMILES	FAS TE block	KLK7 zymogen act	ADAM10 inh	NR3A LBD binder	ADAM17 inh	KLK7 act conf	EDANS interfere	others
Cc1ccccc1NC(=O)Cc1nc(COC(=O)c2nc(Cl)ccc2Cl)cs1	7	0	-6	-3	-2	x	x
Cc1ccc(-c2nc3cnccn3c2Nc2ccccc2)o1	-2	4	-156	0	-35	x	x
CCC(c1nnnn1Cc1ccc(F)cc1)N(CCCO)Cc1cc2cc3c(cc2[nH]c1=O)OCO3 (stereo unspecified)	-5	26*	i	-4	-170	0	1
CN(C)CCNC(=S)Nc1ccc(-c2nc3ccccc3[nH]2)cc1	-3	-1	-17	5	-8	x	x
COc1ccc(C2Nc3ccccc3C(=O)N2NS(=O)(=O)c2ccccc2)cc1 (stereo unspecified)	4	17*	-163	-2	-60	9	7.7*
Nc1nc(N)c2nc(-c3ccccc3)c(N)nc2n1	-5	60*	i	2	i	67*	74*
CCN(CC)c1ccc(C2C(C(=O)Nc3ccccn3)=C(C)NC3=C2C(=O)CC(C)(C)C3)cc1 (stereo unspecified)	-2	7	-160	-3	-45	x	x
c1ccc(CNc2nc(Oc3ccncc3)c3sccc3n2)cc1	-6	15*	i	x	-218	10	4.9*
O=C(Nc1ccc2c(c1)OCO2)NC1CCCCN(Cc2cccc(Cl)c2)C1=O (stereo unspecified)	x	0	-5	x	-5	x	x
CN(C(=O)c1ccncc1)c1nnc(-c2ccccn2)s1	-6	64*	i	2	-127	88*	81*
COC(=O)c1c(C#N)c(N)nc2c1CCCC2	-2	78*	i	0	i	72*	75*
CC1(c2ccccn2)Nc2ccccc2-c2nc3ccccc3n21 (stereo unspecified)	0	56*	i	-10	i	10	3
CCCOC(=O)c1ccc(Oc2coc3c(CN(CC)CC)c(O)ccc3c2=O)cc1	-10	60*	i	-9	i	-65	48*
Cn1cccc1CC(=O)NN=C/C=C\c1ccco1	x	0	-17	x	1	x	x
FC(F)(F)c1ccccc1C1=CC(c2ccccc2)n2ncnc2N1 (stereo unspecified)	1	25*	-376	0	-106	27*	26*
COc1cc2c(cc1OC)C1CCN3C(=O)CCC3N1CC2 (stereo unspecified)	-7	20*	-164	0	-39	24*	19*	EDANS interf=i
COC(=O)[C@@]12CCCCC=C1N(CCc1ccc(Cl)cc1)C(=O)[C@H]2CC(=O)NCc1ccc(C)o1	x	0	3	x	-3	x	x
CCOC(=O)N1Cc2cc3ccccc3nc2C1	-4	0	6	x	1	x	x
COc1ccc2oc(=O)c(-c3nnc(NCc4ccco4)s3)cc2c1	-17	35*	-306	0	-98	-78	-81
c1ccc2c(c1)NC1(CCCCC1)n1c-2nc2ccccc21	-10	63*	i	-10	i	7	12*
